HT1080-NT tox: kills 2HG-producing HT-1080-NT fibrosarcoma cells; HT-1080-NT fibrosarcoma viability, CellTiter-Glo ATP luminescence, 48 h; Potency, µM (titrated, usually from 46.1 µM), for the others: at the top dose activity, negative = less viability, hits mostly cytotoxic; actives 1.6% (n = 360,000);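 further: NT is the 2HG producing partner of a matched IDH1 knockdown line; 0% = DMSO-treated cells and -100% = media-only wells without cells; nearly all actives have a fitted effect of over 55% in size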
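Fibrosarcoma NT cells, 750 per well in 5% FBS RPMI, were exposed to compound for 48 hours. Viability: CellTiter-Glo luminescence.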
KB-V1 cytotox: KB-V1 MDR subline cytotoxicity | actives 3.4% (n = 400,000) | KB-V1 MDR cells viability, CellTiter-Glo, 72 h | Potency, µM (titrated, usually from 46.1 µM), actives largely listed as cytotoxic; further: nearly all actives have a fitted effect of over 60% in size
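KB-V1 cells (P-gp-expressing MDR subline of KB-3-1) in phenol-red-free DMEM with 10% FBS were exposed to library compounds over a concentration series for 72 h at 37 degrees C. Viability read by CellTiter-Glo luminescence; concentration-effect curves fitted after normalization.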
TDP1 cell noCPT: qHTS for Inhibitors of human tyrosyl-DNA phosphodiesterase 1 (TDP1): qHTS in cells in absence of CPT | DT40 Tdp1-/- hTDP1 cells, no CPT, ATP luminescence, 48 h | Potency, µM (series often up to 46.2 µM), for inactives: at the highest dose activity change, negative = growth inhibition, hits mostly inhibitors | actives 15% (n = 420,000); further: nearly all actives have a fitted effect of over 55% in size
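Stably hTDP1-transfected Tdp1-null chicken DT40 cells were treated with library compounds minus camptothecin and grown for at least 48 hr at 37 °C, after which cellular ATP was quantified by luminescence.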
KB-3-1 cytotox: KB-3-1 parental cell cytotoxicity | KB-3-1 viability, CellTiter-Glo ATP luminescence, 72 h | Potency, µM (series often up to 46.1 µM), usual class: cytotoxic | actives 1.4% (n = 400,000) | AID 1347075; further: nearly all actives have a fitted effect of over 60% in size
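KB-3-1 parental drug-naive adenocarcinoma cells in DMEM/10% FBS, incubated 72 h at 37 C with pin-transferred compounds across a concentration series. Viability by CellTiter-Glo luminescence; concentration-response curves fitted after normalization.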
HT1080 IDH1KD tx: kills HT-1080 cells with IDH1 knockdown | actives 2% (n = 360,000) | HT-1080 IDH1 knockdown viability, ATP luminescence, 48 h | AID 686971 | Potency, µM (highest dose often 46.1 µM), for inactives: at the highest dose activity, negative = toxicity, hits mostly cytotoxic;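 further: 0% = DMSO wells and -100% = cell-free medium wells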
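% activity derives from luminescence (CellTiter-Glo), normalised to DMSO and no-cell wells. HT-1080-IDH1KD cells, 750/well, had 48 h compound exposure at 37 °C.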
TDP1 cell CPT: growth inhibition of DT40 Tdp1-/-;hTDP1 cells with camptothecin (screen for TDP1 inhibitors) | chicken DT40 Tdp1-/-;hTDP1 cells + 20 nM CPT, ATP luminescence, 48 h | Potency, µM (series often up to 46.2 µM), without a hit: top-dose activity change, negative = growth inhibition, usual class: inhibitors | actives 12% (n = 420,000) | AID 686979; further: nearly all actives have a fitted effect of over 55% in size
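Cell growth measured by CellTiter-Glo luminescence after a minimum 48 h, 37 C compound exposure with 20 nM CPT in Tdp1-knockout DT40 cells stably expressing hTDP1, seeded 400/well; qHTS titration format.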
The depositor's hits bear a star; i = inactive; u = inconclusive; x = no result shown. The list is not random: actives were taken first. Their share in the collection is about 19%. The call rests on the fitted dose curve; in most records, active means well fitted curve in the direction sought with a large enough effect; inconclusive means small, poorly fitted or top-dose-only effect, or another doubt; inactive means no such curve, though single readings can be large; an effect the other way counts as inactive or inconclusive. Unless noted, on the % scale 0 is the no-effect control and ±100 the full control effect; potency means the concentration at half of the fitted maximal effect.

SMILES	HT1080-NT tox	KB-V1 cytotox	TDP1 cell noCPT	KB-3-1 cytotox	HT1080 IDH1KD tx	TDP1 cell CPT
Cc1ccc(C(=O)C2CCNCC2)cc1	12%	i	-21%	i	5%	-20%
Cc1ccccc1C1C=C(c2ccc(Cl)cc2)Nc2nnnn21 (stereo unspecified)	x	i	u	i	x	-28%
COc1ccc(-n2c(/C=C/c3cccc4ccccc34)nc3ccccc3c2=O)cc1OC	x	u	15µM*	i	x	u
CC1CCC(C(C)C)C(OC(=O)CSc2nccc(=O)[nH]2)C1 (stereo unspecified)	4%	i	-27%	i	4%	u
COCCCNC(=O)c1ccc2sc(C3=C[C@@H](O)[C@@H](O)[C@@H](CO)O3)nc2c1	u	i	-11%	i	11%	1%
Cc1cccc(C)c1NC(=O)C1C(c2ccc3c(c2)OCO3)=Nc2ccccc2N1C(=O)c1cccc2ccccc12 (stereo unspecified)	7%	i	7.3µM*	i	8%	6.5µM*
COc1ccc(NS(=O)(=O)c2ccc(C(=O)N3CCC(C)CC3)cc2)cc1	-5%	i	u	i	-13%	23µM*
COc1ccc(CN2CCOc3c(cc(-c4cccc(OC)n4)cc3OC)C2)c(O)c1	x	x	-1%	x	x	-4%
O=C1c2ccccc2C(=O)N1C1C=CC=CC=C1	-3%	i	0%	i	0%	-2%
CCOC(=O)CSc1nnc(-c2c[nH]c3ccccc23)o1	17%	u	7%	i	1%	16%
Cc1ccc(S(=O)(=O)C2(C(=O)Nc3ccc(Cl)c(C(F)(F)F)c3)CC2)cc1	x	i	16µM*	i	x	u
COc1ccc(Br)cc1CNC(=O)Cc1cccs1	-5%	i	-5%	i	-7%	18%
Cc1ccc(C(=O)NCC(=O)N2CCCN(C)CC2)cc1C	2%	i	-12%	i	-3%	-13%
CCc1nc2c(OCCOC)cccn2c1N(C)C(=O)c1ccco1	4%	i	-7%	i	24%	0%
Cc1ccc(NC(=O)Nc2ccc(Cl)cc2)c(Br)c1	u	i	23µM*	i	u	u
Brc1ccc2ncnc(NCc3ccco3)c2c1	-7%	i	18µM*	u	-17%	21µM*
Cc1cc(O)ccc1N/C=C(\C#N)c1nc2ccccc2o1	1%	i	12µM*	i	-8%	u
CCCCn1cc(S(=O)(=O)c2ccc(CC)cc2)c(=O)c2cc(F)c(N3CCCC(C)C3)cc21 (stereo unspecified)	x	i	23µM*	i	x	23µM*
CSc1ncc(Cl)c(C(=O)N(Cc2ccc(N(C)C)cc2)Cc2ccco2)n1	x	i	7.3µM*	i	x	u
Cc1cc(C)cc(C(=O)N2CCN(c3ccccn3)CC2)c1	7%	u	-4%	i	8%	6%
C=CCc1ccccc1OCC(O)CN1CCOCC1 (stereo unspecified)	2%	i	-22%	i	-1%	-8%
CSc1nc(N)nc(SCC(=O)C23CC4CC(CC(C4)C2)C3)c1C#N	u	u	18µM*	u	u	u
CCCCNc1c(-c2ccc(SC(C)CC)cc2)nc2cnccn12 (stereo unspecified)	u	i	8.2µM*	u	u	9.2µM*
Cc1nc(NC(=O)CSc2nnc(-c3ccccc3)c(-c3ccccc3)n2)c(Cl)cc1Cl	-10%	u	26µM*	i	-1%	23µM*
COC(=O)Cc1[nH]nc2c1C(C1C=CCCC1)C(C#N)=C(N)O2 (stereo unspecified)	-15%	i	26µM*	i	-22%	u
SMILES	HT1080-NT tox	KB-V1 cytotox	TDP1 cell noCPT	KB-3-1 cytotox	HT1080 IDH1KD tx	TDP1 cell CPT
COc1ccc(OC)c(N(CCN2C(=O)c3ccccc3C2=O)C(=O)CCl)c1	u	u	21µM*	u	16µM*	u
COc1cccc(OCc2cc(C(=O)NC3CCOCC3)no2)c1	-5%	u	16%	i	2%	-7%
COC(=O)C1(C)NC(c2ccc(OC)cc2)C2C(=O)N(c3ccccc3)C(=O)C21 (stereo unspecified)	1%	i	u	i	1%	0%
CC(C)(C)C(=O)/C(=C/c1ccncc1)n1cncn1	7.3µM*	u	1.6µM*	6.5µM*	7.3µM*	3.3µM*
Cc1ccccc1C(=O)N1CCN(c2ccc(NC(=O)c3ccc([N+](=O)[O-])o3)cc2)CC1	1.3µM*	u	2.3µM*	5.8µM*	2.6µM*	5.2µM*
O=C(/C=C\c1ccc(-c2ccccc2)o1)c1ccccc1	-11%	i	u	i	-21%	u
OCC1(Cc2ccccc2)CCN(CCCC2CCCC2)CC1	9%	i	u	i	11%	u
COc1cc(C(=O)NCC(=O)NCCN2C(=O)S/C(=C\c3ccc4c(c3)OCO4)C2=O)cc(OC)c1OC	3%	i	-29%	i	1%	u
O=C(c1ccc(NS(=O)(=O)c2ccc3c(c2)OCCO3)cc1)N1CCCCC1	u	i	21µM*	u	u	u
CCc1ccc(-n2nc3cc(C)c(NC(=O)c4cc(OC)cc(OC)c4)cc3n2)cc1	x	i	-16%	i	x	-5%
O=C(Cn1cnc2c(nnn2Cc2ccc(Cl)cc2)c1=O)N1CCN(c2ccccc2)CC1	-7%	i	21µM*	i	-20%	18µM*
CCCNC(=O)C1CCN(S(=O)(=O)c2ccc3c(c2)OCCO3)CC1	3%	i	3%	i	2%	-5%
Cc1cccc(NC(=O)CSc2nc(C3CC3)nc3ccccc23)c1	-8%	i	u	i	-22%	u
O=C(NNC(=S)NC(=O)c1ccco1)c1ccc(F)cc1	-13%	i	u	i	u	u

Screens as filed in PubChem.
